Reference: PubChem BioAssay (EPA / NIEHS)
Results filed as inconclusive are left out. Activity calls are given as the source filed them. Rule for the calls: active = hit-call score of the fitted dose curve at least 0.9, where 1 is the maximum; inconclusive = response in the unintended direction; inactive = score below 0.9.

Tested on: not listed separately
Assay: TOX21_p53_BLA_p2_viability: Viability Assessment in the Tox21 HCT-116 p53 Agonism Beta-lactamase Assay, Phase 2 (AID 2283591);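 note: compound exposure lasted 16 h at 37 °C; actives lower the ATP signal meaning cytotoxicity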
Outline: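 Cytotoxicity readout: CellTiter-Glo ATP luminescence, 30 min at room temperature, after the beta-lactamase read. Cells were HCT116 exposed 16 h at 37C to compounds pin-transferred at 217-fold dilution from DMSO stocks.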
For `OCCCC1CCCCC1`, the outcome was “inactive”. In the case of `NC(=O)N[C@@H](CCC(=O)O)C(=O)O`, the outcome is reported as “inactive”. With `CC(C(=O)O)c1ccc2c(c1)[nH]c1ccc(Cl)cc12` (stereo not drawn) the outcome was “inactive”. With `C#CCN(C)CCCOc1ccc(Cl)cc1Cl` the outcome was “inactive”. In the case of `CC(C)(CO)[C@@H](O)C(=O)NCCC(=O)NCCSSCCNC(=O)CCNC(=O)[C@H](O)C(C)(C)CO`, the outcome is reported as “inactive”. In the case of `C/C=C/C=C/CO`, the outcome is reported as “inactive”. For `OC[C@@H](O)C(O)[C@H](O)CO`, the outcome was “inactive”. For `FC(F)(F)C(F)(F)C(F)(F)C(F)(F)C(F)(F)F`, the outcome was “inactive”. In the case of `C[C@]12C=CC(=O)C=C1CC[C@@H]1[C@@H]2[C@@H](O)C[C@@]2(C)[C@H]1CC[C@]2(O)C(=O)COC(=O)CCC(=O)O`, the outcome is reported as “inactive”. With `CN(C)CCC=C1c2ccccc2CSc2ccccc21` the outcome was “inactive”. With `CC1CCc2cc(F)cc3c(=O)c(C(=O)O)cn1c23` (stereo not drawn) the outcome was “inactive”. In the case of `CN(C)CCC[C@@]1(c2ccc(F)cc2)OCc2cc(C#N)ccc21`, the outcome is reported as “inactive”. In the case of `CC[C@@H](C(=O)[C@@H](C)[C@@H](O)[C@H](C)[C@@H]1O[C@@H]([C@@H](CC)C(=O)O)CC[C@@H]1C)[C@H]1O[C@]2(C=C[C@@H](O)[C@]3(CC[C@@](C)([C@H]4CC[C@](O)(CC)[C@H](C)O4)O3)O2)[C@H](C)C[C@@H]1C`, the outcome is reported as “inactive”. In the case of `COc1cc(NS(=O)(=O)c2ccc(N)cc2)ncn1`, the outcome is reported as “inactive”. With `CN1CCCCC1CCN1c2ccccc2Sc2ccc(S(C)=O)cc21` (stereo not drawn) the outcome was “inactive”. For `O=C1OCCN1N=Cc1ccc([N+](=O)[O-])o1`, the outcome was “inactive”. With `O=C(O)[C@H](CC(=O)N1C[C@H]2CCCC[C@H]2C1)Cc1ccccc1` the outcome was “inactive”. For `CCCCCC=CCC1CC(=O)OC1=O` (stereo not drawn), the outcome was “inactive”. In the case of `O=[N+]([O-])c1ccccc1Nc1ccccc1`, the outcome is reported as “inactive”. In the case of `CCN(CC)CCOC(=O)c1ccc(N)cc1Cl`, the outcome is reported as “inactive”. With `CC1(C)[C@H](C(=O)O)N2C(=O)C[C@H]2S1(=O)=O` the outcome was “inactive”. For `c1ccc2c(c1)OCC(CN1CCCCC1)O2` (stereo not drawn), the outcome was “inactive”. For `CCCCCCCCSCC`, the outcome was “inactive”. In the case of `COC(=O)CCCCCCCCC(=O)OC`, the outcome is reported as “inactive”. For `C[C@@H]1CN(c2c(F)c(N)c3c(=O)c(C(=O)O)cn(C4CC4)c3c2F)C[C@H](C)N1`, the outcome was “inactive”. For `CCCCCCCCCCCCCCCC(=O)NCCO`, the outcome was “inactive”. With `CC12CCC(C1)C(C)(C)C2=O` (stereo not drawn) the outcome was “inactive”. For `CN1CCC(=C2c3ccccc3C=Cc3ccccc32)CC1`, the AC50 was 39.3 µM (active). In the case of `C=CCn1cc[n+](C)c1`, the outcome is reported as “inactive”. In the case of `CC(=O)N[C@@H]([C@@H](O)[C@H](O)[C@H](O)CO)[C@@H](O)CC(=O)C(=O)O`, the outcome is reported as “inactive”. With `NC[C@@H]1O[C@H](O[C@H]2[C@@H](O)[C@H](O[C@@H]3[C@@H](O)[C@H](N)C[C@H](N)[C@H]3O[C@H]3O[C@H](CO)[C@@H](O)[C@H](O)[C@H]3N)O[C@@H]2CO)[C@H](N)[C@@H](O)[C@@H]1O` the outcome was “inactive”. In the case of `Cc1cc(=O)oc2cc(O)cc(O)c12`, the outcome is reported as “inactive”. For `C=CCSCC1Nc2cc(Cl)c(S(N)(=O)=O)cc2S(=O)(=O)N1` (stereo not drawn), the outcome was “inactive”. For `Cc1cccc([N+](=O)[O-])c1C(=O)O`, the outcome was “inactive”. In the case of `CC(C)OC(=O)Nc1ccc2nc(-c3cscn3)[nH]c2c1`, the outcome is reported as “inactive”. With `CC(C)c1ccccc1` the outcome was “inactive”. In the case of `Oc1cc(O)c(Cl)cc1Cl`, the outcome is reported as “inactive”. In the case of `CN(C)c1ccc(CCO)cc1`, the outcome is reported as “inactive”. In the case of `CCCCCCCC`, the outcome is reported as “inactive”.

Molecular target: Cellular tumor antigen p53 (Homo sapiens) (UniProt P04637)
Sequence (P04637 whole entry, looked up): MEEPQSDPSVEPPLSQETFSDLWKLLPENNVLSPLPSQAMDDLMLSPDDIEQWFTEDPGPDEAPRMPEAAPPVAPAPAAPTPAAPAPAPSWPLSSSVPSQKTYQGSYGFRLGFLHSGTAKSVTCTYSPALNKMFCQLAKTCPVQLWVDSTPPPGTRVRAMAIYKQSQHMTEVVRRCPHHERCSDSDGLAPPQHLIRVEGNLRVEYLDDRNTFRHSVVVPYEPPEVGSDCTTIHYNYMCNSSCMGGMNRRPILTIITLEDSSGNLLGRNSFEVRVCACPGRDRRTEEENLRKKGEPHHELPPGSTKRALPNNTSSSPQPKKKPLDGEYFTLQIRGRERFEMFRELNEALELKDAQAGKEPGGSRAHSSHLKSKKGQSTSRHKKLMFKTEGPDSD
Assay: TOX21_p53_BLA_p2_ratio: Tox21 HCT-116 p53 Agonism Beta-lactamase Assay, Ratio, Phase 2 (AID 2283592)
Outline: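 First, HCT116 reporter cells settle for 5 h at 37C. Next, DMSO compound solutions are pinned in (217-fold dilution) and left 16 h. Finally, CCF4-AM substrate is loaded 2 h at room temperature and the 460/530 nm ratio read.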
For `OCCCC1CCCCC1`, the outcome was “inactive”. In the case of `NC(=O)N[C@@H](CCC(=O)O)C(=O)O`, the outcome is reported as “inactive”. With `CC(C(=O)O)c1ccc2c(c1)[nH]c1ccc(Cl)cc12` (stereo not drawn) the outcome was “inactive”. For `C#CCN(C)CCCOc1ccc(Cl)cc1Cl`, the outcome was “inactive”. In the case of `CC(C)(CO)[C@@H](O)C(=O)NCCC(=O)NCCSSCCNC(=O)CCNC(=O)[C@H](O)C(C)(C)CO`, the outcome is reported as “inactive”. In the case of `C/C=C/C=C/CO`, the outcome is reported as “inactive”. With `OC[C@@H](O)C(O)[C@H](O)CO` the outcome was “inactive”. In the case of `FC(F)(F)C(F)(F)C(F)(F)C(F)(F)C(F)(F)F`, the outcome is reported as “inactive”. With `C[C@]12C=CC(=O)C=C1CC[C@@H]1[C@@H]2[C@@H](O)C[C@@]2(C)[C@H]1CC[C@]2(O)C(=O)COC(=O)CCC(=O)O` the outcome was “inactive”. In the case of `CN(C)CCC=C1c2ccccc2CSc2ccccc21`, the outcome is reported as “inactive”. With `CC1CCc2cc(F)cc3c(=O)c(C(=O)O)cn1c23` (stereo not drawn) the outcome was “inactive”. With `CN(C)CCC[C@@]1(c2ccc(F)cc2)OCc2cc(C#N)ccc21` the outcome was “inactive”. With `CC[C@@H](C(=O)[C@@H](C)[C@@H](O)[C@H](C)[C@@H]1O[C@@H]([C@@H](CC)C(=O)O)CC[C@@H]1C)[C@H]1O[C@]2(C=C[C@@H](O)[C@]3(CC[C@@](C)([C@H]4CC[C@](O)(CC)[C@H](C)O4)O3)O2)[C@H](C)C[C@@H]1C` the outcome was “inactive”. In the case of `COc1cc(NS(=O)(=O)c2ccc(N)cc2)ncn1`, the outcome is reported as “inactive”. In the case of `CN1CCCCC1CCN1c2ccccc2Sc2ccc(S(C)=O)cc21` (stereo not drawn), the outcome is reported as “inactive”. In the case of `O=C1OCCN1N=Cc1ccc([N+](=O)[O-])o1`, the outcome is reported as “inactive”. In the case of `O=C(O)[C@H](CC(=O)N1C[C@H]2CCCC[C@H]2C1)Cc1ccccc1`, the outcome is reported as “inactive”. In the case of `CCCCCC=CCC1CC(=O)OC1=O` (stereo not drawn), the outcome is reported as “inactive”. For `O=[N+]([O-])c1ccccc1Nc1ccccc1`, the outcome was “inactive”. In the case of `CCN(CC)CCOC(=O)c1ccc(N)cc1Cl`, the outcome is reported as “inactive”. With `CC1(C)[C@H](C(=O)O)N2C(=O)C[C@H]2S1(=O)=O` the outcome was “inactive”. For `c1ccc2c(c1)OCC(CN1CCCCC1)O2` (stereo not drawn), the outcome was “inactive”. For `CCCCCCCCSCC`, the outcome was “inactive”. In the case of `COC(=O)CCCCCCCCC(=O)OC`, the outcome is reported as “inactive”. For `C[C@@H]1CN(c2c(F)c(N)c3c(=O)c(C(=O)O)cn(C4CC4)c3c2F)C[C@H](C)N1`, the outcome was “inactive”. In the case of `CCCCCCCCCCCCCCCC(=O)NCCO`, the outcome is reported as “inactive”. In the case of `CC12CCC(C1)C(C)(C)C2=O` (stereo not drawn), the outcome is reported as “inactive”. In the case of `CN1CCC(=C2c3ccccc3C=Cc3ccccc32)CC1`, the AC50 is reported as 43.2 µM (active). For `C=CCn1cc[n+](C)c1`, the outcome was “inactive”. In the case of `CC(=O)N[C@@H]([C@@H](O)[C@H](O)[C@H](O)CO)[C@@H](O)CC(=O)C(=O)O`, the outcome is reported as “inactive”. With `NC[C@@H]1O[C@H](O[C@H]2[C@@H](O)[C@H](O[C@@H]3[C@@H](O)[C@H](N)C[C@H](N)[C@H]3O[C@H]3O[C@H](CO)[C@@H](O)[C@H](O)[C@H]3N)O[C@@H]2CO)[C@H](N)[C@@H](O)[C@@H]1O` the outcome was “inactive”. With `Cc1cc(=O)oc2cc(O)cc(O)c12` the outcome was “inactive”. With `C=CCSCC1Nc2cc(Cl)c(S(N)(=O)=O)cc2S(=O)(=O)N1` (stereo not drawn) the outcome was “inactive”. For `Cc1cccc([N+](=O)[O-])c1C(=O)O`, the outcome was “inactive”. With `CC(C)OC(=O)Nc1ccc2nc(-c3cscn3)[nH]c2c1` the AC50 was 1.52 µM (active). In the case of `CC(C)c1ccccc1`, the outcome is reported as “inactive”. In the case of `Oc1cc(O)c(Cl)cc1Cl`, the AC50 is reported as 64.5 µM (active). With `CN(C)c1ccc(CCO)cc1` the outcome was “inactive”. For `CCCCCCCC`, the outcome was “inactive”.
